From the supplement of paper PMC6555819

System: PPARg:RXRa 30nM:10nM, anti-RXR (NR concentration 30 nM, RXRa partner concentration 10 nM)
Assay: PBM binding z-score (relative to random genomic background probes); higher = stronger binding; sequences stand for … in GC…GCGATTGACAGCGTAGAATGAAGG
Outline: (§1)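 Antibodies against each partner of ligand-free nuclear receptor dimers (one per run) detected binding on custom Agilent 4×180K protein-binding microarrays after 1 h incubation. The double-stranded probes had 34-nt variable regions carrying direct-repeat seeds, single-nucleotide variants, half-site ablations and random human genomic background sequences. Binding z-scores, from regression-normalized fluorescence, use the random background probes as reference.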

Compared with TCTGCTAGGTCAGGTGGTCAGCTAACGAGCTGCC, CGAACTTGGTCACCAGGACAGTGAAGAGGTTGGA is lower in PBM binding z-score: 1.38 for the first, -0.456 for the second.

First: CGAACTAGGTGACCAGGACAGTGAAGAGGTTGGA
Second: CCTACTGGGCCAAGGTCATTGCTCAGTCAAAGCA
The PBM binding z-score of the first is lower: 1.03 for the first, 1.07 for the second.

Compared with CGTCCAAGGTAAGAGAGGTCAGTGAATGCCGAGT, CGAACTAGGTCACCAGGACAGAGAAGAGGTTGGA is higher in PBM binding z-score: -0.312 for the first, 4.71 for the second.

Going from CCTACTGGGCCAAAGGTCAGTGATTCCAATGCTC to TGAATGAGGTCAAAGATCAGGGAACGTGGCGTCG, the PBM binding z-score falls from 9.62 to 7.23.

First: CCTTACGGGTCACTCCATGTTATAGCATCGGAGT
Second: CGAACTAGGTCACCAGGACAGTGGAGAGGTTGGA
The PBM binding z-score of the first is lower: 0.894 for the first, 4.41 for the second.

Going from CGAATTAGGTCACCAGGACAGTGAAGAGGTTGGA to GATACAGGGTGAAGGCCAGAGTACGCGTATTGAT, the PBM binding z-score falls from 4.82 to 0.138.

Going from CGAACTAGGTCATCAGGACAGTGAAGAGGTTGGA to AGTCAGAGTTCATCTAGGTAACGTAAGATATGCT, the PBM binding z-score falls from 4.15 to 1.67.

First: CCTACTGGGCCATTCAGAGGTCATTGATCATATG
Second: CCTTACGGGTCAAGGTAATAGCACGGGTGGTACG
The PBM binding z-score of the first is lower: 0.818 for the first, 1.46 for the second.

For CCTTACGGGTCAAGGTTATCGCACGGGTGGTACG, the PBM binding z-score was 2.29.

System: PPARg:RXRa 90nM:30nM, anti-RXR (NR concentration 90 nM, RXRa partner concentration 30 nM)
Assay: as above
Outline: as §1

Compared with CGAACTAGGTCACCAGGACAGTAAAGAGGTTGGA, ATATGTAGGATATCGGGTCATTCAGTTTGCGCAT is lower in PBM binding z-score: 6.51 for the first, 2.09 for the second.

First: ATACGTAGGTTACATCCGGGTCATTCAGGCTATG
Second: ATATGGAGGTTAGGGTCATTCAGAAAGTAGGGAA
The PBM binding z-score of the first is lower: 1.13 for the first, 3.76 for the second.

First: ATATGTAGGTTAGGGTCATTCACAAAGTAGGGAA
Second: TAGCCTAGGTCATTCAGGGGGCAGTATAGAAAGC
The PBM binding z-score of the first is higher: 6.22 for the first, 3.53 for the second.

Going from CGAGCTAGGTCACCAGGACAGTGAAGAGGTTGGA to CGAACTAGGCCAAAGGACAGTGAAAGGCGACGTA, the PBM binding z-score rises from 2.68 to 7.2.

First: CGAACTAGGTCACCACGACAGTGAAGAGGTTGGA
Second: CGTCCAAGGTCAATGCAAGGTCAGTGAAAGCATT
The PBM binding z-score of the first is higher: 6.86 for the first, 3.82 for the second.

First: CGAACCAGGTCACCAGGACAGTGAAGAGGTTGGA
Second: CCTAGTTGGTCAAGGTAACACACGCTATAGGTAC
The PBM binding z-score of the first is higher: 4.73 for the first, 0.891 for the second.

Going from ATATGTAGGTTACATCCGAGTCATTCAGGCTATG to ATATGAAGGTTATCGGGTCATTCAGTTTGCGCAT, the PBM binding z-score rises from 3.1 to 3.11.

Going from ATATGTAGGTTACATCGGGGTCATTCAGGCTATG to CTCGAAAGGTCGGTTGAGGTGAGTAAACGGATAA, the PBM binding z-score falls from 5.65 to 0.00835.

Compared with CGAACTAGGTAAAAGGACAGTGAAAGGCGACGTA, CGTCAAAGTTCAACTAAGTTAACGTAAAGCACGC is lower in PBM binding z-score: 7.51 for the first, 4 for the second.

Compared with ATATGTGGGTTAGGGTCATTCAGAAAGTAGGGAA, CCGACGGGGGCAAGGTTACCATAACGCACAGCCA is lower in PBM binding z-score: 5.8 for the first, 2.84 for the second.

First: CTCGAAAGGTCGTCCTCAGGTGAGTATACCAAAC
Second: ATTTGTAGGTTATCGGGTCATTCAGTTTGCGCAT
The PBM binding z-score of the first is lower: 2.43 for the first, 5.14 for the second.

Compared with TCTGCTAGGTCAGGTGGTCAGCTAACGAGCTGCC, CGAACTTGGTCACCAGGACAGTGAAGAGGTTGGA is lower in PBM binding z-score: 1.98 for the first, -0.143 for the second.

Going from CGAACTAGGTGACCAGGACAGTGAAGAGGTTGGA to CCTACTGGGCCAAGGTCATTGCTCAGTCAAAGCA, the PBM binding z-score rises from 1.94 to 3.55.

Compared with CGTCCAAGGTAAGAGAGGTCAGTGAATGCCGAGT, CGAACTAGGTCACCAGGACAGAGAAGAGGTTGGA is higher in PBM binding z-score: 0.249 for the first, 6.65 for the second.

Going from CCTACTGGGCCAAAGGTCAGTGATTCCAATGCTC to TGAATGAGGTCAAAGATCAGGGAACGTGGCGTCG, the PBM binding z-score falls from 12.5 to 9.22.

First: CCTTACGGGTCACTCCATGTTATAGCATCGGAGT
Second: CGAACTAGGTCACCAGGACAGTGGAGAGGTTGGA
The PBM binding z-score of the first is lower: 2.33 for the first, 6.57 for the second.

First: CGAATTAGGTCACCAGGACAGTGAAGAGGTTGGA
Second: GATACAGGGTGAAGGCCAGAGTACGCGTATTGAT
The PBM binding z-score of the first is higher: 6.53 for the first, 0.958 for the second.

Going from CGAACTAGGTCATCAGGACAGTGAAGAGGTTGGA to AGTCAGAGTTCATCTAGGTAACGTAAGATATGCT, the PBM binding z-score falls from 5.72 to 3.42.

Compared with CCTACTGGGCCATTCAGAGGTCATTGATCATATG, CCTTACGGGTCAAGGTAATAGCACGGGTGGTACG is higher in PBM binding z-score: 2.26 for the first, 3.28 for the second.

Work on CCTTACGGGTCAAGGTTATCGCACGGGTGGTACG yielded a PBM binding z-score of 3.7.
